Pol iota inh: inhibitors of human DNA polymerase iota. Q9UNA4. 1% of 390,000 active. AID 588590. Pol iota fluorescent replication assay, 10 min. Potency, µM (doses to about 115 µM), inactives show at the highest dose activity, negative = inhibition, hits mostly inhibitors; note: potency is the fitted concentration of half-maximal effect
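Fluorescent replication assay read twice, at 0 min and 10 min after adding 50 nM (final) substrate. Enzyme (10 nM) and compounds were first incubated 15 min at room temperature; enzyme-free buffer wells were negative controls.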
Pol eta inh-1: inhibitors of human DNA polymerase eta; Potency, µM (top dose mostly 114 µM), inactives show at the top dose activity change, negative = inhibition, hits mostly inhibitors; AID 588591; recombinant Pol eta, fluorescent DNA replication assay; 1.2% of 390,000 active; note: potency is the fitted concentration of half-maximal effect; % is set by controls: 0 for no effect and ±100 for the full control effect
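Pol eta at 10 nM preincubated with compounds 15 min at room temperature; reaction started with fluorescent substrate (50 nM final) and read kinetically at 0 and 10 min.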
Pol kappa inh-1: blocks human DNA polymerase kappa activity. Q9UBT6. 0.53% of 400,000 active. Potency, µM (highest dose often 107 µM), without a hit: top-dose activity, negative = inhibition, hits mostly inhibitors. purified Pol kappa, fluorescent DNA synthesis assay, 10 min; note: potency is the fitted concentration of half-maximal effect; % is set by controls: 0 for no effect and ±100 for the full control effect
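Pol kappa 10 nM + cpd, 15 min RT; start w/ substrate 50 nM final; fluorescence kinetic read, 0 and 10 min. Neg ctrl: buffer, no enzyme.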
PI5P4Ka inh: inhibitors of human PI5P4K alpha; max response, %; PI5P4Kalpha enzyme, ADP-Glo luminescence, 60 min; hits give low values; P48426; 1.2% of 330,000 active; active = max response of -50% or lower; inconclusive = between -30% and -50%; inactive = -30% or higher; note: value at the top dose of about 77 µM; % is set by controls: 0 for no effect and ±100 for the full control effect
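Human PI5P4Kalpha with substrate in 0.038 M HEPES pH 7.4, 0.28 mM EGTA, 0.1% CHAPS, 5% DMSO; reaction started with 5 microM ATP (final), 60 min at room temperature. ADP formed read by ADP-Glo luminescence.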
PI4K2A inh: blocks human PI4K2A kinase activity; Q9BTU6; purified PI4K2A, ADP-Glo luminescence, 1 h; hits give low values; AID 1346378; 0.13% of 420,000 active; activity change, negative = inhibition, % at 76.9 µM; in the data active = activity change below about -50%; inconclusive = mostly about -30% to -49%;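 note: -100% = wells without enzyme as full effect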
Target sequence (Q9BTU6 whole entry, looked up): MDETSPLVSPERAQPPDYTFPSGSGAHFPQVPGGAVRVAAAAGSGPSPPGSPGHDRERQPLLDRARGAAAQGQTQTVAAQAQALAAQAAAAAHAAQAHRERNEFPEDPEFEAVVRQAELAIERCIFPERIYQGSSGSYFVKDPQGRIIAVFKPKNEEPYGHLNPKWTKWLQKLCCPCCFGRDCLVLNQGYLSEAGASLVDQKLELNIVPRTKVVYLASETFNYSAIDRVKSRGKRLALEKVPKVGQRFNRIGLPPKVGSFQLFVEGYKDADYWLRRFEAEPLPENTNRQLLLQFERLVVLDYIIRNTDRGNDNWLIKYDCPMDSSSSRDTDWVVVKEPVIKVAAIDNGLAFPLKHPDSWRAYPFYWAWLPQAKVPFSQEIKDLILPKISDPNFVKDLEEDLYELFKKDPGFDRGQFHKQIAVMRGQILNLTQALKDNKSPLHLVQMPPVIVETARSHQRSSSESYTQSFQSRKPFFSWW
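ADP-Glo luminescence measured ADP generated by PI4K2A enzyme (4 ug/mL before mixing) with 1.2 mM PI substrate (pre-mix) and 300 microM ATP (pre-mix). Tris pH7.5 buffer with MgCl2, Triton X-100; 1 h reaction at ambient temperature.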
POLB inh: blocks human DNA polymerase beta activity; P06746; Pol beta primer extension/strand displacement, fluorescence kinetic; Potency, µM (doses to about 114 µM), without a hit: at the top dose activity change, negative = inhibition, usual class: inhibitors; 1.3% of 340,000 active; AID 485314; note: potency is the fitted concentration of half-maximal effect; % is set by controls: 0 for no effect and ±100 for the full control effect
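Reaction started by 50 nM substrate onto compound-treated Pol beta (10 nM, 15 min preincubation, room temperature); plates read at 0 min and 10 min. Normalized concentration-effect data fitted by four-parameter Hill equation.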
Pol kappa inh-2: Pol kappa (human) inhibition, cherry-pick confirmation | shares compounds with Pol eta inh-1 | purified Pol-kappa, fluorescent strand-displacement substrate | Potency, µM, hits mostly inhibitors | 76% of 920 active | AID 720501; note: potency is the fitted concentration of half-maximal effect
Pol eta inh-2: confirmation of human DNA polymerase eta inhibitors; shares compounds with Pol eta inh-1; Pol eta primer extension, TAMRA/BHQ fluorescence, 10 min; Potency, µM, usual class: inhibitors; 64% of 2,600 active; AID 720502; note: potency is the fitted concentration of half-maximal effect
The depositor's hits bear a star; ? = inconclusive; . = not tested or not shown; [ ] = remark or other dose. The list is not random: actives were taken first. Their share in the collection is about 2.8%. Unless noted, calls come from the whole dose curve; as a rule, active = well fitted inhibition curve with a large enough effect; inconclusive = small, poorly fitted or top-dose-only effect, or another doubt; inactive = no such curve, though single readings can be large or run the other way.

SMILES	Pol iota inh	Pol eta inh-1	Pol kappa inh-1	PI5P4Ka inh	PI4K2A inh	POLB inh	Pol eta inh-2	others
O=C(NN=Cc1ccc([N+](=O)[O-])cc1)c1ccncc1	18.7%	-16.6%	-0.3%	-1.2	0.5	.	.
Cc1ccc(NC(=O)CSc2nc(-c3ccco3)nc3cc(=O)[nH]n23)c(Cl)c1	39.8µM*	44.7µM*	?	?	-5.8	50.1µM*	47.8*
Cc1ccccc1CN1[C@H]2CCCC[C@@H]2OCCS1(=O)=O	32.2%	.	-21.9%	.	.	.	.
O=C(O)c1ccccc1C(=O)c1ccc2oc(=O)[nH]c2c1	?	22.4µM*	?	-15.0	2.2	.	37.9*	Pol kappa inh-2=?
CN(C)c1ncc2nc(-c3ccc(Cl)cc3)c(=O)n(Cc3ccc(F)cc3)c2n1	.	.	7.3%[60.1 µM]	.	.	.	.
COc1cc2c(NC3CCN(C)CC3)nc(N3CCCN(C)CC3)nc2cc1OCCCCCCN(C)C	?	.	-10.4%	.	.	.	.
CCC(=O)N1CCc2cc(Br)cc(S(=O)(=O)CCC(=O)NCCc3ccccc3Cl)c21	-14.6%	?	-18.9%	.	2.4	?	75.7*	Pol kappa inh-2=33.6*
O=C1/C(=C\c2ccco2)SC(=S)N1C1CCS(=O)(=O)C1 (stereo not drawn)	20µM*	?	?	?	-2.0	39.8µM*	?
CN(C)c1ccc(C=O)cc1Cl	17.6%	.	5.3%	.	.	.	.
Cc1ccc2c(c1)c(=O)c1ccccc1n2CCCC(=O)Nc1ccc(Cl)cc1C	-12.3%	89.1µM*	2.1%	.	6.2	?	.	Pol kappa inh-2=?
COc1ccc2c(c1)cc(C(=O)N/N=C/c1c(O)c(C(=O)O)cc3ccccc13)n2C	?	39.8µM*	-22.1%	-65.8*	-1.0	31.6µM*	84.9*	Pol kappa inh-2=75.2*
Cc1cc(S(=O)(=O)N2CCOCC2)ccc1OCC(=O)NCc1ccco1	40.9%	-1.6%	-11.8%	2.2	0.0	-1.1%	.
CC(/C=C1\SC(=S)N(CCC(=O)Nc2cccc(C(=O)O)c2)C1=O)=C\c1ccccc1	-11.8%	?	-13.8%	-76.7*	-3.2	?	?	Pol kappa inh-2=?
O=C(Nc1nnc(C2CC2)s1)C1CC(=O)N(c2ccc3c(c2)OCCO3)C1 (stereo not drawn)	44.7µM*	20µM*	?	?	-0.9	?	?
COc1ccc(C(=O)NNC(=O)Cc2coc3cc(OC)ccc23)cc1	?	20µM*	?	?	-5.9	.	?
CCOC(=O)[C@]12Cc3c(cc(OC)c(OC)c3OC)[C@H]1N(C1CCCCC1)C(=O)c1cc(OC)ccc12	.	.	.	-2.0	18.6	.	.
CCc1ccc(NC(=O)CN(c2ccc(C)cc2)S(=O)(=O)c2cccs2)cc1	5.0%	-17.3%	-6.2%	.	1.4	21.9%	.
O=C1NC(=Nc2ccccc2Cl)S/C1=C\c1cc([N+](=O)[O-])ccc1O	35.5µM*	79.4µM*	?	-67.0*	-6.6	?	.	Pol kappa inh-2=?
Oc1ccc(/C=N/n2c(COc3ccccc3)n[nH]c2=S)cc1O	6.31µM*	?	20µM*	-23.4	3.4	6.31µM*	16.9*
COc1cccc(OCc2cc(C3Nc4ccccc4C(=O)N3Cc3ccco3)ccc2OC)c1 (stereo not drawn)	24.4%	-22.2%	-9.7%	8.2	-2.1	5.8%	.
O=C(Nc1ccccc1)c1ccc(-c2ccccc2)s1	104.1%	-14.9%	-20.5%	3.1	-6.5	3.9%	.
Cc1cc(C(=O)Nc2sc3c(c2C#N)CCCC3)no1	?	-12.7%	-7.7%	.	2.4	2.9%	.
C=CCNC(=O)CSc1nc2c(c(=O)[nH]1)CCCC2	.	.	.	.	-2.5	.	.
Cc1cc(NC(=O)C2CCN(S(=O)(=O)c3ccc(Br)s3)CC2)ccc1Br	35.6%	-14.2%	3.3%	.	-2.1	11.4%	.
COc1cc2c(cc1OC)n(Cc1cccc(C(F)(F)F)c1)c(=O)n1nc(-c3ccccc3)nc21	-13.2%	-8.0%	-11.9%	.	-8.3	1.1%	.
COc1ccc(Cn2c(=O)n(-c3ccc(F)c(Cl)c3)c(=O)c3c2c2cc(OC)ccc2n3C)cc1	29.3%	-14.4%	-6.0%	.	-2.4	1.7%	.
COc1ccc(-c2nn(-c3ccccc3)cc2/C=C2/SC(=S)N(CCC(=O)O)C2=O)cc1	?	22.4µM*	-33.8%	1.9	4.1	31.6µM*	.	Pol kappa inh-2=16.8*
O=C(O)CN1C(=O)/C(=C/c2ccc(SCc3ccccc3)o2)SC1=S	?	17.8µM*	79.4µM*	?	-2.0	3.55µM*	75.7*
CCNC(=O)c1ccccc1SCc1ccccc1	2.9%	-3.7%	-5.5%	5.6	-2.8	-3.7%	.
O=C(O)/C=C/C(=O)N1Cc2cc3ccccc3nc2C1	?	50.1µM*	?	1.8	-9.1	?	75.7*
